High-throughput results as filed in PubChem BioAssay.
The list is not random: actives were taken first. Their share in the collection is about 11%.
HEK293 tox: cytotoxic compounds in HEK 293 cells; Potency, µM (doses to about 115 µM), inactives show top-dose activity change, negative = cytotoxicity, usual class: inhibitors; 6.6% of 94,000 active; HEK 293 viability, ATP luminescence (CellTiter-Glo), 48-72 h; note: nearly all actives have a fitted effect of over 60% in size
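250 HEK 293 cells/well; compound by pintool; incubated 48 or 72 hr at 37 degree Celsius; CellTiter-Glo added, 10 min RT, luminescence imaged.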
Luciferase inh: inhibitors of firefly (Photinus pyralis) luciferase. P08659. purified P. pyralis luciferase, luminescence, biochemical. Potency, µM (series often up to 115 µM), usual class: inhibitors. 2.5% of 76,000 active. AID 1347043; note: nearly all actives have a fitted effect of over 65% in size
Target sequence (P08659 whole entry, looked up): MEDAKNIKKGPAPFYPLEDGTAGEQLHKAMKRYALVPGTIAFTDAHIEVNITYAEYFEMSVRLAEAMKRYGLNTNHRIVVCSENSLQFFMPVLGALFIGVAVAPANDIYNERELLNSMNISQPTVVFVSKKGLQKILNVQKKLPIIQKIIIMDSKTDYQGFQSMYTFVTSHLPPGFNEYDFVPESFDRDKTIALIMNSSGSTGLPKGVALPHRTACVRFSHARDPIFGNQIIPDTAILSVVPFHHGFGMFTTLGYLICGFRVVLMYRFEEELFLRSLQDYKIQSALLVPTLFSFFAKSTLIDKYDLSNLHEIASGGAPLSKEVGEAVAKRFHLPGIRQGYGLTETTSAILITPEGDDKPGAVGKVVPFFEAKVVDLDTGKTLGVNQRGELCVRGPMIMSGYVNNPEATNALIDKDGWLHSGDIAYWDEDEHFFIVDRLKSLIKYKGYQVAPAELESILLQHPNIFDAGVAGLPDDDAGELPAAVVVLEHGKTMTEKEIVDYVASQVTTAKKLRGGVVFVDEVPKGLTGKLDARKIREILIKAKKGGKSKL
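Biochemical qHTS: compound (6-point titration) added to 10uM D-luciferin plus 10uM ATP in Tris acetate pH 7.5 buffer with Mg, Tween-20 and BSA, then purified enzyme at 10nM; light output imaged.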
hNpr1 antagonist: antagonists of human natriuretic peptide receptor Npr1; 1.6% of 76,000 active; HEK293 hNpr1 GloSensor cGMP, ANP-stimulated luminescence; Potency, µM (doses to about 46.3 µM), inactives show top-dose activity change, negative = inhibition, most hits filed as inhibitors; AID 1347048; P16066; calls by dose curve; note: nearly all actives have a fitted effect of over 60% in size
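HEK293 cells stably expressing human Npr1 and cGMP GloSensor pGS-40F, loaded 2 h with 2% GloSensor reagent, given compound 30 min at room temperature. Luminescence read before and 20 min after 0.1 nM hNppA.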
3T3 cytotox: NIH 3T3 cell cytotoxicity. NIH 3T3 viability, CellTiter-Glo ATP luminescence, 48-72 h. Potency, µM (series often up to 96.7 µM), for inactives: at the highest dose activity change, negative = cytotoxicity, hits mostly inhibitors. 4.3% of 94,000 active; note: nearly all actives have a fitted effect of over 55% in size
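NIH 3T3 cells at 400 cells/well received 23 nL of compound by pintool and were incubated 48 or 72 h at 37 °C. Viability was read as ATP-coupled CellTiter-Glo luminescence.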
An asterisk follows results filed as active; i = inactive; ? = inconclusive; . = no result given; ! = not confirmed by another sample; [ ] = dose if it differs, or a comment. Unless noted, calls come from the whole dose curve; as a rule, active = well fitted curve in the direction sought with a large enough effect; inconclusive = small, poorly fitted or top-dose-only effect, or another doubt; inactive = no such curve, though single readings can be large; an effect the other way counts as inactive or inconclusive. % is set by controls: 0 for no effect and ±100 for the full control effect; potency is the fitted concentration of half-maximal effect.

SMILES	HEK293 tox	Luciferase inh	hNpr1 antagonist	3T3 cytotox
Cc1cnc(CC2CCN(C(=O)C(C)c3ccccc3)CC2)n1Cc1ccc(F)cc1 (centres undefined)	35µM*	i	-3%	?
COc1ccc(OC)c(C(O)Cn2ccn3nc(-c4cccs4)cc3c2=O)c1 (centres undefined)	35µM*	i	-14%	?
COc1cccc([S+](=O)([O-])N2CCC3(C2)NC(=O)c2ccccc2CO3)c1 (centres undefined)	?	i	0%	-27%
COc1ccc(CCNC(=O)c2ccc3c(c2)N(C)C2CCCN2C3=O)cc1OC (centres undefined)	-13%	i	-14%	-22%
COc1ccc(CN2CCC3(C2)C(=NC2CCCC2)NC(=O)N3c2cccc(OC)c2)cc1 (centres undefined)	?	.	.	-21%
O=C(NCCN1CCOCC1)c1ccc(-c2ccc(N3CCCCC3)nc2)cc1	?	32µM*	-11%	?
Cc1ccc(C(=O)N2CCCC(N3C(=O)c4c(c(C)nn4-c4ccccc4)C3C(C)C)C2)cc1 (centres undefined)	45µM*	.	.	?
CCCN(CC1CC1)C(=O)c1ccc2c(c1)C(O)CCCCCN2CCOC (centres undefined)	79µM*	i	-10%	?
COc1ccccc1Nc1ccnc(N2CCCC2C(=O)NCc2ccc(F)cc2)n1 (centres undefined)	?	.	.	-20%
c1ccc(-c2noc(-c3cncnc3NCC3CCCCC3)n2)cc1	1%	i	2%	2%
COc1ccccc1Nc1ccnc(N2CCN(C(=O)Nc3ccc(Cl)cc3)CC2)n1	40µM*	.	.	40µM*
Cc1cccc(C(=O)Nc2ccc(-c3nnc4n3CCCC4)cc2)c1	?	i	5%	-14%
COc1ccc(NC(=O)Nc2cccc(-c3ccc(N4CCC(C)CC4)nn3)c2)cc1OC	?	0.1µM*	3.2µM*	?
COCc1cc(=O)n(CC(=O)Nc2cc(Cl)ccc2OC)c(N2CCOCC2)n1	?	i	-9%	?
C[C@]1(CO)C2CC[C@@H](O)[C@@H](CC(=O)N3CCCC3)[C@]2(C)CC[C@H]1OC(=O)Nc1ccccc1 (some centres undefined)	1%	i	4%	-18%
COc1ccc(Cn2c3c(c(=O)n2Cc2ccccc2)CCN(C(=O)C2CCOCC2)C3)cc1	i	i	4%	25µM*
CCOc1ccccc1C1NC(=O)N(CC(=O)Nc2cccc(Cl)c2)C2=C1C(=O)OC2 (centres undefined)	35µM*	i	-22%	?
COc1ccc(CN[C@@H]2C=C[C@@H](c3c(C)nn(-c4cccc(Br)c4)c3C)C2)cc1	?	i	-21%	?
O=C1NCN(Cc2ccc(Cl)cc2)C12CCN(Cc1cccnc1)CC2	?	i	18%	?
O=C(Nc1cccc(-c2ccc(F)cc2)c1)C1CCCN(C(=O)c2cccnc2)C1 (centres undefined)	?	i	-15%	?
CN1c2cc(C(=O)Nc3ccc(Cl)cc3)ccc2C(=O)N2CCCCC21 (centres undefined)	?	?	0%	?
COc1nccnc1NC1CCN(C(=O)NC2CCCCC2)CC1	5%	i	3%	0%
CN(Cc1cnccn1)C(=O)c1csc2nc(-c3cccc(C(F)(F)F)c3)cn12	?	?	16%	?
CCN1c2cc(C(=O)Nc3ccc(C(N)=O)cc3)ccc2C(=O)N2CCCCC21 (centres undefined)	?	i	19%	32µM*
Cc1ccc(Nc2ccnc(N3CCCC(C(=O)N4CCN(Cc5ccccc5)CC4)C3)n2)cc1 (centres undefined)	13µM*	.	.	40µM*
SMILES	HEK293 tox	Luciferase inh	hNpr1 antagonist	3T3 cytotox
CC(C)(C)CC(=O)Nc1cnc(-c2ccc(Cl)cc2)nc1	45µM*	0.28µM*	3.5µM*	40µM*
Cc1ccc(NC(=O)N2CCC(CCNC(=O)CCc3ccccc3)CC2)cc1F	?	i	-16%	?
COc1ccc(NC(=O)c2cc3n(n2)CC(c2ccc4c(c2)OCO4)OC3)c(OC)c1 (centres undefined)	?	i	-5%	?
COc1ccccc1CCC(=O)N1CCC2(CC1)N(c1ccccc1)C(=O)CS2(=O)=O	i	i	2%	-3%
COc1ccc(C(=O)N2CCC(C(=O)N3CCC(c4nc5ncccc5[nH]4)C3)CC2)cc1 (centres undefined)	-2%	.	.	-17%
COCCCNc1ncccc1-c1cc(-c2ccccc2)nc2c(C)noc12	112µM*	i	5%[70.6 µM]	?
C[S+](=O)([O-])N1CCc2nc(-c3ccc(Cl)cc3)nc(-c3ccccc3)c2C1	-1%	i	2%	-17%
CN1CCOc2c(C(=O)NCCc3cnc[nH]3)cc(-c3cccc4[nH]ccc34)cc21	?	?	-1%[70.6 µM]	89µM*
COc1cccc(-c2cc(C(=O)Nc3cccc(C(F)(F)F)c3)c3cnn(C)c3n2)c1	32µM*	.	.	?
Cc1cccc(OCC(=O)NC2CCN(C(=O)c3cc4c(=O)[nH]c(C)cn4n3)CC2)c1	0%	i	0%	-12%
CCN(C(=O)c1cc(-c2ccccc2C(F)(F)F)nc2c1cnn2C)c1ccccc1	25µM*	.	.	?
CN(C(=O)c1ccc(F)cc1)C1CCCc2ccccc21 (centres undefined)	100µM*	?	-1%[70.6 µM]	?
CC(C)c1nc2c(c(-c3ccc(O)cc3)n1)CCN(Cc1ccc(F)cc1)CC2	?	i	3%	?
O=C(Nc1ccnn1C1CCN(Cc2ccc(-c3ccccc3)cc2)CC1)C1CC1	?	i	?	35µM*
COc1ccc(-c2ccnc(N[C@H]3CO[C@H]4[C@@H]3OC[C@@H]4NS(=O)(=O)c3ccc(NC(C)=O)cc3)n2)cc1	40µM*	i	?	?
Cn1ncc2c(C(=O)NCCc3ccc(Cl)cc3)cc(-c3ccsc3)nc21	-29%	.	.	?
CN(c1ccccc1)c1ccc2nnc(-c3cc(C(=O)N4CC(O)C4)ccn3)n2n1	?	i	4%[70.6 µM]	100µM*
CC1=C[C@@H](CNC(=O)[C@@H]2CCCC[C@@H]2C(=O)O)[C@H](C(C)C)C[C@H]1Cc1nc2c(C)cccc2[nH]1	-15%	i	1%	-4%
Cc1ccc(-c2noc([C@@H]3C[C@@H](O)CN3C3CCCCC3)n2)cc1F	-20%[172 µM]	50µM*	3%[70.6 µM]	-29%[174 µM]
O=C(NC1CC1)[C@@H]1CCCN1c1nccc(Nc2ccccc2Cl)n1	?	.	.	-6%
Cn1cc(-c2cnc3[nH]cc(CC(=O)Nc4ccc(N5CCOCC5)cc4)c3c2)cn1	?	i	5%[70.6 µM]	-1%[138 µM]
COC(=O)c1ccc2nc(C[C@@H]3C[C@@H](C(C)C)[C@H](CNC(=O)COCC(=O)O)C=C3C)[nH]c2c1	-18%	i	2%	-27%
CN(C)c1ccc(-c2nnc([C@H]3CCN(Cc4ccccc4)C3)o2)cc1	?	63µM*	-7%[70.6 µM]	?
Cc1nn(-c2ccccc2)c2c1C(C(C)C)N(C1CCN(C(=O)C3CCCC3)CC1)C2=O (centres undefined)	-27%	.	.	?
C[S+](=O)([O-])NC1CCN(C(=O)c2ccc(-c3cncnc3)cc2)CC1	2%	.	.	-2%
O=C1N(CCc2ccccc2)CCOC12CCN(Cc1ccc(F)cc1)CC2	?	i	-4%[70.6 µM]	?
COc1ccc(-c2ccc(C(=O)NC(C)C)c(Cl)c2)nn1	-28%[172 µM]	.	.	?
